Among the data in PubChem BioAssay are z-score and composite z-score values, retold here.

The nature of test [1]: resazurin metabolic signal in HepG2 cells – cell-based, resazurin fluorescence, 24 h, PK04 Diversity Set, profiling panel (AID 1172). Also: test concentration not given here. The following applies: HepG2 viability, higher = more signal. (Resazurin is reduced to fluorescent resorufin, in cell work by metabolically active cells.)
A short description of test [2]: budding yeast growth changes without added modifier – OD600, strain BY4716, 24 h, basal condition, primary screen (AID 1173). The settings on record: S. cerevisiae BY4716 growth, OD600, 24 h; higher = more signal, called active from +8 up or from −8 down.
The nature of test [3]: viability profiling in MM1S myeloma cells – cell-based, resazurin fluorescence, basal, 24 h, PK04 Diversity Set, profiling panel (AID 1174).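 Also: MM1S multiple myeloma cell line; test concentration not given here.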 The following applies: higher = more signal, called active from +8 up or from −8 down.
For test [4], the target named is Dihydroorotate dehydrogenase (quinone), mitochondrial (Plasmodium falciparum (isolate 3D7)) (UniProt Q08210). Kind of test: inhibition of P. falciparum DHODH – biochemical, C-terminal His tag, absorbance 600 nm, primary screen (AID 1175).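 Also: recombinant parasite enzyme with a five histidine tag at its C terminus; test concentration not given here.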 The settings on record: PfDHODH enzyme, DCIP absorbance 600 nm; higher = more signal, called active from +8 up or from −8 down.
Test [5] in a line: inhibition of PAO1 biofilm formation – strain PAO1, LB-PBS medium, absorbance 600 nm, primary screen (AID 1176). Also: test concentration not given here. The following applies: P. aeruginosa PAO1 growth/biofilm, A600, 12 h; higher = more signal.
A short description of test [6]: growth modulation of vineyard yeast isolate – strain RM11-1a, OD600, basal, 24 h, primary screen (AID 1177).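 Also: cultures grown under basal conditions with no added stressor; test concentration not given here.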 The following applies: S. cerevisiae RM11-1a growth, OD600, 24 h; higher = more signal, called active from +8 up or from −8 down.
The nature of test [7]: growth of efflux-deficient E. coli DRC39 – strain DRC39, OD650, 24 h, E. coli filamentation inducers, primary screen (AID 1178).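 Also: growth measured as culture turbidity by optical density at 650 nm; test concentration not given here.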 The settings on record: E. coli DRC39 acrAB, higher = more signal, called active from +8 up or from −8 down.
The nature of test [8]: growth of efflux-deficient E. coli DRC39 – strain DRC39, OD650, 48 h, E. coli filamentation inducers, primary screen (AID 1179).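 Also: screen aims at cell division blockers that make cells filament.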 The settings on record: E. coli DRC39 delta-acrAB growth, higher = more signal, called active from +8 up or from −8 down.
Test [9] is described as follows: viability profiling in RPMI8226 myeloma cells – cell-based, resazurin fluorescence, basal, 24 h, PK04 Diversity Set, profiling panel (AID 1180).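 Also: RPMI8826 multiple myeloma cell line at 5000 cells per well; test concentration not given here.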 The following applies: higher = more signal.
The target in test [10] is E3 ubiquitin-protein ligase XIAP (Homo sapiens) (UniProt P98170). Kind of test: small molecules binding XIAP protein – biophysical, small-molecule microarray, fluorescence 635 nm, primary screen (AID 1181).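 Also: score merges 667 nm emission and signal to noise over triplicate slides.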 The settings on record: higher = more signal.

Each structure is given as a SMILES string. Calls of active or inactive are those of the source. Unless noted, no rule for the calls is given here.

Sequence of Dihydroorotate dehydrogenase (quinone), mitochondrial (Plasmodium falciparum (isolate 3D7)) (Q08210 whole entry, looked up): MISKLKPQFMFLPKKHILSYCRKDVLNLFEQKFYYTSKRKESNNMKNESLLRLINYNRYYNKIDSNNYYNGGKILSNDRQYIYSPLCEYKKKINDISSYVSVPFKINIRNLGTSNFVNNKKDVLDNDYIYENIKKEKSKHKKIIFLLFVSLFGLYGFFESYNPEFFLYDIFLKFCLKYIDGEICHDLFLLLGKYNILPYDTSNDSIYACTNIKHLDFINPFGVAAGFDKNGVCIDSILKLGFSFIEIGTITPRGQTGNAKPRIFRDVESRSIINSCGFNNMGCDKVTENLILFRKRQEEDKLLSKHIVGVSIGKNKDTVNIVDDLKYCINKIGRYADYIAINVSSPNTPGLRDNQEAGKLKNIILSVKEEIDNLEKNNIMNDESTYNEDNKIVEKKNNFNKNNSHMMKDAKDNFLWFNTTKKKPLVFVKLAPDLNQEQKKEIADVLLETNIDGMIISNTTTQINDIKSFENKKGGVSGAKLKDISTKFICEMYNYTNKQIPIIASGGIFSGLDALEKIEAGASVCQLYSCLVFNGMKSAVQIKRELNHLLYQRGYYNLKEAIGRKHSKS
Sequence of E3 ubiquitin-protein ligase XIAP (Homo sapiens) (P98170 whole entry, looked up): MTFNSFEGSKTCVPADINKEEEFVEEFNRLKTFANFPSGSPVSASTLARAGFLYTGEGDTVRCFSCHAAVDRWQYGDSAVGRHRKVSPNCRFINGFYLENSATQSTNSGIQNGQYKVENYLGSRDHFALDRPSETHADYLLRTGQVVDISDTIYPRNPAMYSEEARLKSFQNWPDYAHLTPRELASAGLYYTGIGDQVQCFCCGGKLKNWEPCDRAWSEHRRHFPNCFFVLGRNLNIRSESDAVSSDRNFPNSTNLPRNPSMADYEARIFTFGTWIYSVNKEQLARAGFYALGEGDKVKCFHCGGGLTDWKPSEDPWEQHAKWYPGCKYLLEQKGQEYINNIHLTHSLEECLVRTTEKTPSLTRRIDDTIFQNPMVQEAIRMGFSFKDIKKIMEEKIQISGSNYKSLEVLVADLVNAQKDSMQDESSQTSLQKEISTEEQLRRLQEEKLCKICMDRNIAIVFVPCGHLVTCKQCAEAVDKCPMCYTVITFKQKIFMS

Take `C=CCN1C(=O)[C@]2(O[C@H](CCO)[C@@H]([Si](C)(C)c3ccc(OC)cc3)[C@@H]2C)c2cc(N3CCCCC3=O)ccc21`: the z-score in test [1] was -3.6; in test [2], 1.22 (inactive); in [3], -5.89 (inactive); in test [5], -0.577 (inactive); in test [6], 2.97 (inactive); in test [7], 0.575 (inactive). Besides, the figures for the z-score in test [8] and in [9] were -0.648 (inactive) and -6.02, respectively. The composite z-score in test [4] was -1.45 (inactive); in test [10] it was -0.258.
Turning to `C=CCOC(=O)[C@H]1[C@@H]2C(=O)O[C@@H](c3ccccc3)[C@@H](c3ccccc3)N2[C@@H](c2ccc(OCCOC(=O)[C@@H]3C[C@@H]4C(=O)N5CCC[C@H]5C(=O)N4[C@@H]3c3cccc(OCCO)c3)cc2)[C@]12C(=O)Nc1ccccc12`, the z-score in test [1] is -1; in [2], 1.15 (inactive); in test [3], 0.0098 (inactive); in test [5], 2.06 (inactive); in test [6], 1.76 (inactive); in test [7] it was -0.701 (inactive). Also, the z-score in test [8] is -1.5 (inactive); in test [9], -0.0769. The composite z-score in test [4] is 0.613 (inactive); in [10], -0.22.
In the case of `C=CCC(OC(C)=O)[C@@H]1[C@@H](N(Cc2ccc(-c3cccc(C(F)(F)F)c3)o2)C(=O)c2ccc(-c3ccccc3)cc2)c2cc(OCCCO)ccc2N1C(=O)c1ccc(-c2ccccc2)cc1` (stereo not given in full), the z-score in test [1] was -0.645; in [2], 1.03 (inactive); in test [3], 0.0516 (inactive); in test [5] it was 0.268 (inactive); in test [6], 0.609 (inactive); in test [7], -0.386 (inactive). In addition, the figures for the z-score in test [8] and in [9] were -0.487 (inactive) and 0.0033, respectively. Also, the values for the composite z-score in test [4] and in [10] were 0.0524 (inactive) and 0.0471, respectively.
On to `O=C1OCCC=C[C@H]2OC34C=CCN(CCN5CCOCC5)C(=O)[C@H]3N(CCCCCCO)C(=O)[C@@H]4C12` (stereo not given in full), for which the z-score is 0.24 in test [1]; 0.039 (inactive) in test [2]; -0.0328 (inactive) in [3]; -0.373 (inactive) in test [5]; 0.626 (inactive) in test [6]; 1.14 (inactive) in test [7]. In addition, the z-score in test [8] is 1.43 (inactive); in test [9], 0.22. The composite z-score in [4] is 0.369 (inactive); in test [10], 0.464.
Consider `[N-]=[N+]=Nc1ccccc1[C@H]1OC(c2ccc(OCCCO)cc2)=N[C@@]1(Cc1ccccc1)C(=O)O`, for which the z-score in test [1] is 0.615; in test [2], -0.967 (inactive); in test [3], -0.149 (inactive); in test [5], 0.631 (inactive); in [6], 0.222 (inactive); in test [7], 0.451 (inactive). Besides, the z-score was 0.534 (inactive) in [8] and -0.434 in [9]. Also, the composite z-score was 1.12 (inactive) in test [4] and 0.0735 in test [10].
With `CCCCCC1=C2CNC(CCC)(C(=O)OC)C=C2C(C)C1=O` (stereo not given), the z-score is -1.08 in [1]; 0.381 (inactive) in test [2]; -1.34 (inactive) in test [3]; 0.796 (inactive) in test [5]; 0.891 (inactive) in test [6]; 0.0107 (inactive) in [7]. Besides, the values for the z-score in test [8] and in test [9] were 0.56 (inactive) and -0.888, respectively. Further, the figures for the composite z-score in test [4] and in [10] were -1.62 (inactive) and 0.347, respectively.
On to `CCCC[C@@H]1C[C@H]1[C@@H](NC(=O)c1ccco1)c1ccc(C(=O)OC)cc1`, for which the z-score in test [1] is -0.351; in test [2] it was 0.788 (inactive); in [3], -0.184 (inactive); in test [5], 0.812 (inactive); in test [6], -0.716 (inactive); in test [7], -1.03 (inactive). The figures for the z-score in test [8] and in [9] were -0.489 (inactive) and -0.826, respectively. In addition, the composite z-score in test [4] is -0.271 (inactive); in test [10] it was 0.104.
`COC(=O)[C@@]1(Cc2ccc(F)cc2)[C@H]2c3cc(C(=O)N(C)C)n(Cc4nc5ccccc5[nH]4)c3C[C@H]2CN1C(=O)c1ccccc1`: the z-score in test [1] is 0.455; in test [2], 0.681 (inactive); in [3], -0.534 (inactive); in [5], 0.315 (inactive); in [6], 0.22 (inactive); in test [7], -0.0051 (inactive). For the same molecule, the z-score in test [8] is 0.12 (inactive); in test [9], -0.187. In addition, the composite z-score in [4] was 0.0187 (inactive); in [10], 0.338.
In the case of `CC(C)(C)OC(=O)CC[C@]1(C(=O)NCC(O)CO)COC(c2ccc(OCCCO)cc2)=N1` (stereo not given in full), the z-score in test [1] was 0.245; in test [2] it was 0.525 (inactive); in [3], 0.198 (inactive); in test [5] it was 0.826 (inactive); in [6], 1.51 (inactive); in test [7], 0.116 (inactive). In addition, the z-score is 0.0752 (inactive) in test [8] and 0.467 in test [9]. The values for the composite z-score in [4] and in test [10] were 0.563 (inactive) and -0.181, respectively.
Consider `CCCCN1CC=CC23O[C@@H]4C=CCOC(=O)[C@@H]4[C@H]2C(=O)N(CCCCCO)[C@@H]3C1=O` (stereo not given in full), for which the z-score is 0.371 in [1]; 0.0133 (inactive) in [2]; -0.86 (inactive) in test [3]; 0.91 (inactive) in [5]; -0.176 (inactive) in [6]; -0.967 (inactive) in [7]. Moreover, the z-score in [8] is -0.982 (inactive); in [9], -0.531. For the same molecule, the composite z-score in [4] was -0.165 (inactive); in test [10], 0.327.
Consider `CCC(CC)C(O)C1C=CC2C(=O)N(C)C(=O)C2N1Nc1ccccc1` (stereo not given), for which the z-score was -0.138 in test [1]; -0.692 (inactive) in test [2]; -0.193 (inactive) in test [3]; 1.12 (inactive) in test [5]; -0.0874 (inactive) in [6]; -0.53 (inactive) in test [7]. Moreover, the z-score is -0.662 (inactive) in [8] and 0.257 in test [9]. The composite z-score was -0.546 (inactive) in test [4] and 0.661 in test [10].
Consider `CC(C)(C)C(=O)N[C@@H](c1ccc(Cl)cc1)[C@]1(C)C[C@H]1C1CCCCC1`, for which the z-score in test [1] is -0.608; in [2], -0.507 (inactive); in [3] it was -0.385 (inactive); in [5] it was 1.03 (inactive); in test [6], 0.473 (inactive); in test [7], -0.196 (inactive). Moreover, the z-score in [8] is -0.27 (inactive); in test [9], -0.231. The composite z-score in test [4] was -0.554 (inactive); in [10] it was 0.261.
